H9c2 protect: cardioprotection against H2O2-induced cell death, primary screen, uHTS, H9c2 cells, ATPLite luminescence. protection from H2O2 cell death, % at 20 µM. AID 588492, 2011. H9c2 cardiomyocytes, H2O2 injury protection, 2 h. 360,000 compounds, 0.63% hits;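 active = compounds giving at least 50% protection of heart cells from peroxide-induced death in the single-dose screen, raw or plate-pattern-corrected value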;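 also: 0% = DMSO wells with peroxide and 100% = DMSO wells without peroxide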
MPTP block: mitochondrial permeability transition pore inhibitors, primary screen, biochemical, isolated mouse mitochondria, absorbance; Ca2+ swelling absorbance, 30 min; inhibition, % at 10 µM; 360,000 compounds, 1.4% hits;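 active = inhibition of 50% or more, scaled per plate between neutral and stimulator controls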;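 also: 0% = DMSO wells given calcium and 100% = 1 mM EGTA wells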
aDG glyco up: activators of alpha-DG glycosylation, primary screen, uHTS, Pro5-aDG cells, AlphaScreen | alpha-DG glycosylation AlphaScreen (IIH6); 0% Pro5, 100% B10-LARGE cell signal | activation, % at 10 µM | 360,000 compounds, 0.22% hits | AID 624168, 2012;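 active = activation of at least 8% versus controls, or a plate z-score of at least 8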;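 also: Pro5 are CHO cells carrying HIG-tagged alpha-DG that lacks glycosylation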
FAS-TE inh: FAS thioesterase domain inhibitors, primary screen, biochemical, fluorescence intensity, uHTS. Fatty acid synthase (Homo sapiens), P49327. recombinant FAS-TE, OMFH fluorogenic substrate, fluorescence endpoint. inhibition, % at 15 µM. 360,000 compounds, 0.67% hits. AID 602261, 2012;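 active = compounds whose normalised, plate-corrected inhibition of enzyme fluorescence in the single-dose primary screen is 50% or more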;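 also: 0% = DMSO with enzyme and 100% = substrate without enzyme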
Target sequence (P49327 whole entry, looked up, the tested form may be a part): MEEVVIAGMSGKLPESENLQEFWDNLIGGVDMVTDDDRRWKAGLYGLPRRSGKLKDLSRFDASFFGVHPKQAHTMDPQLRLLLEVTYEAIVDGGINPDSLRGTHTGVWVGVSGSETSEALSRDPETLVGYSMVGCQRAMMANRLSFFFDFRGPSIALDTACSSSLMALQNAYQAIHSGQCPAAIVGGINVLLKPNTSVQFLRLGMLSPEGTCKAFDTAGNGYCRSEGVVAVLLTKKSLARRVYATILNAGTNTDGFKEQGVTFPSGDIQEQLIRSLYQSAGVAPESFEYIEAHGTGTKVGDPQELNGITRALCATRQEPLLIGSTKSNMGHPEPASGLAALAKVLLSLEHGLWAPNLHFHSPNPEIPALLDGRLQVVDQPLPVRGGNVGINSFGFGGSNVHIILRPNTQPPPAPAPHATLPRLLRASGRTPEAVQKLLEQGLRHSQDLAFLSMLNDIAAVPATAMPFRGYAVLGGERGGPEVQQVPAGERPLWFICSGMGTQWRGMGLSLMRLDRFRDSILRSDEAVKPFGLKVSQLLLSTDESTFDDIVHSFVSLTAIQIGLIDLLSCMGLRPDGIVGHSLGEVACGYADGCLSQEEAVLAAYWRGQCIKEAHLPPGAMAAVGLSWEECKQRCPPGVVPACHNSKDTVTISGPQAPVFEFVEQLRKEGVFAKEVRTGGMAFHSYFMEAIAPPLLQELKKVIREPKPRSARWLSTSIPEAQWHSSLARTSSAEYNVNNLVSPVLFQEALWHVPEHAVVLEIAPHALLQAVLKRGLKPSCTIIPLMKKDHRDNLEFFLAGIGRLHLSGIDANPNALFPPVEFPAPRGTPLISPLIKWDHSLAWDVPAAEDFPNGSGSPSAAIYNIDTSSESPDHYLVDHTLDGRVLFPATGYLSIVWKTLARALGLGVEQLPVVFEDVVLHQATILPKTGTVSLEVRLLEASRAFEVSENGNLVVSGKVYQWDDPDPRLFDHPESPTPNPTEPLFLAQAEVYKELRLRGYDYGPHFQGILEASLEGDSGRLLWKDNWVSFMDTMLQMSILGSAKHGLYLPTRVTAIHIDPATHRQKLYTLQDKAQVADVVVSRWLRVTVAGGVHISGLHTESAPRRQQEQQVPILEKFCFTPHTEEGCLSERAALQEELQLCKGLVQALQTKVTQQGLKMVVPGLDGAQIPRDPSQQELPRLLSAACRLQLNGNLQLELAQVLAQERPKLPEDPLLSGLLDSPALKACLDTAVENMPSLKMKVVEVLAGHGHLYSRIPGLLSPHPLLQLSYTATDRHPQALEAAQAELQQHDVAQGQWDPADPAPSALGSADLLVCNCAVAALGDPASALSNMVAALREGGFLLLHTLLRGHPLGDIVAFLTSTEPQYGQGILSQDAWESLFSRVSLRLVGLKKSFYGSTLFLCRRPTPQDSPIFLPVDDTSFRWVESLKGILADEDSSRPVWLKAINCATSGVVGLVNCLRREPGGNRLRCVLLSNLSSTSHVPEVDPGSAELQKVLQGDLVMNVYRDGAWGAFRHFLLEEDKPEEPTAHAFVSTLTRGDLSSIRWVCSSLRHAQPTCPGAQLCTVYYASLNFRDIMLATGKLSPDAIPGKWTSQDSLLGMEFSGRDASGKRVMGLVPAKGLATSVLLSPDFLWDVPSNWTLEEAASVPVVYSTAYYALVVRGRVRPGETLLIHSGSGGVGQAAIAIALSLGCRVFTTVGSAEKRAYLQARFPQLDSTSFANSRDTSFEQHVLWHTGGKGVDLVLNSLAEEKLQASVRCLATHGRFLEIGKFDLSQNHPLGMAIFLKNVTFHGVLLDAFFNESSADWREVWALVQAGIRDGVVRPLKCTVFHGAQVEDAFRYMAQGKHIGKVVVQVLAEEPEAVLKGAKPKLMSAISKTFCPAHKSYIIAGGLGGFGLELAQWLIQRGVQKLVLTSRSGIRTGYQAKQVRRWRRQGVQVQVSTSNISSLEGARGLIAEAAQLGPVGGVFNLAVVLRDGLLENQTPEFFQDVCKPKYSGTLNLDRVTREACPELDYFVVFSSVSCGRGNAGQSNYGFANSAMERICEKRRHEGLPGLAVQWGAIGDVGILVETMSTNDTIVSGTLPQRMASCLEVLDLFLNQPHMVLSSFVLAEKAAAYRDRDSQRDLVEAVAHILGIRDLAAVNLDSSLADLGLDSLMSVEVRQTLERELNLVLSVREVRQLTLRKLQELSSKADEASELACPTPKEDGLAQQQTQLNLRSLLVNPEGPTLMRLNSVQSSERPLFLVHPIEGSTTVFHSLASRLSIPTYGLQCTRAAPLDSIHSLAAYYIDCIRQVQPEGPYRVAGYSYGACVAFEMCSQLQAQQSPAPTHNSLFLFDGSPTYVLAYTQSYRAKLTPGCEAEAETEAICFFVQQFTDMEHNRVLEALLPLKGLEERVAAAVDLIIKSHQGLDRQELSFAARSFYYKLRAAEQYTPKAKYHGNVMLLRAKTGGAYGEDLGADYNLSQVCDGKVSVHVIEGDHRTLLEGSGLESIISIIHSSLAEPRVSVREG
SUMO Mot1 rescue: yeast Mot1-301 growth rescue at high temperature, primary screen, SUMOylation pathway inhibitor project, S. cerevisiae, ATP luminescence, 38.5C. S. cerevisiae Mot1-301 growth rescue; percent above DMSO median, 100 means doubled. growth rescue, % at 18.8 µM. 320,000 compounds, 1% hits;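 active = every valid replicate shows activation above 250% relative to neutral control wells; inactive = the rest, any valid replicate at or below 250%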;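 also: OY570 slx delta 5 strain wells were the positive control but not used for scaling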
CR mimetic SO: reduction of superoxide in aged yeast, primary screen, HTS. S. cerevisiae aged cells, superoxide DHE fluorescence; hits give low values. superoxide response (% of plate mean), % at 10 µM. 330,000 compounds, 0.18% hits;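 active = superoxide response under a set limit, about three screen SD below normal, cut at about 65% in these data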;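 also: yeast aged for seven days with compound at 30 °C before DHE staining; 100% = average MFI of all compound-treated wells on the plate with controls excluded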
Yeast Mot1 SUMO: growth restoration of Mot1-301 yeast on galactose, dose response, SUMO pathway inhibitor project, whole organism, S. cerevisiae, ATP luminescence, cherry-picked samples. shares compounds with SUMO Mot1 rescue. S. cerevisiae Mot1-301 galactose growth, 24 h; -100 = growth of slx-deleted rescue strain. growth activity, percent, % at 42 µM. 2,300 tested, under 10 active. AID 493004, 2010;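 active = Signal drops as the depositor expects, and the fitted half-maximal dose is no more than ten times the top valid tested dose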;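 also: more negative values mean stronger growth rescue toward the control strain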
* hit, by the source's call. Only some compounds are listed: those with a hit (about 3.8% of all), similar ones and a draw of the others.

Screening CCOc1ccccc1NC(=O)CSc1nc(N)c(C#N)cc1C#N returned H9c2 protect -4, MPTP block -1, aDG glyco up 0, FAS-TE inh 3, SUMO Mot1 rescue active, CR mimetic SO 96 and Yeast Mot1 SUMO 1.
For O=S(=O)(N/N=C1/CCCc2ccccc21)c1ccc(Br)cc1 the results were H9c2 protect -2, MPTP block 1, aDG glyco up 0, FAS-TE inh 19, SUMO Mot1 rescue 47 and CR mimetic SO 95.
O=C1c2ccccc2C(=O)c2c(Nc3ccc(CCO)cc3)ccc(O)c21 was read as H9c2 protect 0, MPTP block 4, aDG glyco up -1, FAS-TE inh 11, SUMO Mot1 rescue -13 and CR mimetic SO 116.
Screening N#CCCN(C(=O)COC(=O)c1ccc(S(=O)(=O)Nc2ccccc2)cc1)c1ccccc1 returned H9c2 protect -6, MPTP block 4, aDG glyco up 0, FAS-TE inh 3, SUMO Mot1 rescue active, CR mimetic SO 118 and Yeast Mot1 SUMO 0.
Screening COc1ccccc1N1CCN(CCN2C(=O)C3CCCCN3C2=O)CC1 (configuration not stated) returned H9c2 protect -6, MPTP block -2, aDG glyco up 0, FAS-TE inh -2, SUMO Mot1 rescue 454*, CR mimetic SO 105 and Yeast Mot1 SUMO 0.
CCOc1ccc2cc(C3CC(c4ccco4)=NN3S(=O)(=O)c3ccccc3)c(Cl)nc2c1 (configuration not stated) was read as H9c2 protect 8, MPTP block 1, aDG glyco up 0, FAS-TE inh 41, SUMO Mot1 rescue -14 and CR mimetic SO 119.
`Cc1ccccc1CN1CCc2c(OCC(=O)N3CCCc4ccccc43)cccc2C1=O` gave H9c2 protect -6, MPTP block 8, aDG glyco up 0, FAS-TE inh 23, SUMO Mot1 rescue -9 and CR mimetic SO 99.
For Cc1ccc(C(=O)/C=C/Nc2ccccc2C(N)=O)cc1 the results were H9c2 protect -30, MPTP block -1, aDG glyco up 0, FAS-TE inh -4, SUMO Mot1 rescue 481*, CR mimetic SO 96 and Yeast Mot1 SUMO 0.
For C#Cc1cccc(NC(=O)c2ccc3c(c2)C(=O)N(Cc2cccnc2)C3=O)c1 the results were H9c2 protect 11, MPTP block -1, aDG glyco up 1, FAS-TE inh 2, SUMO Mot1 rescue 4 and CR mimetic SO 99.
Screening COc1ccc(CCNC(=O)CSCc2ccc(Cl)cc2)cc1OC returned H9c2 protect 7, MPTP block -1, aDG glyco up 0, FAS-TE inh -4, SUMO Mot1 rescue 1 and CR mimetic SO 105.
`O=C(CSc1nnc(-c2ccccc2Cl)o1)Oc1ccc(Br)cc1` gave H9c2 protect -10, MPTP block 2, aDG glyco up 0, FAS-TE inh 3, SUMO Mot1 rescue 501*, CR mimetic SO 96 and Yeast Mot1 SUMO 0.
For C/C(=N\NC(=O)Cc1csc(N2CCOCC2)n1)c1ccccc1 the results were H9c2 protect -7, MPTP block 5, aDG glyco up 0, FAS-TE inh -8, SUMO Mot1 rescue 476*, CR mimetic SO 87 and Yeast Mot1 SUMO 0.
`Cc1cnc(C(=O)OC(C(=O)c2c[nH]c3ccccc23)c2ccccc2)cn1` (configuration not stated) gave H9c2 protect 8, MPTP block -1, aDG glyco up 0, FAS-TE inh 0, SUMO Mot1 rescue 533*, CR mimetic SO 109 and Yeast Mot1 SUMO 0.

Screening data as filed in PubChem BioAssay.
